Test results published in PubChem BioAssay (EPA / NIEHS).
“And” between values parts separate entries of the source, which are not always exact repeats. Equal entries are not always repeated. Some compounds were tested as several samples or in several runs, with calls that do not always agree. The source made the active and inactive calls. The calls were made as follows: active = hit-call score of the fitted dose curve at least 0.9, where 1 is the maximum; inactive = score below 0.9.

Test: ATG_MRE_CIS: Attagene CIS-FACTORIAL HepG2 Assay for human Metal Responsive Element (MRE) (AID 2282954)
Conditions: HepG2 MRE cis-reporter transcription, Attagene multiplex; actives raise or lower the signal
Protocol: ATG_CIS is a cell-based, multiplexed-readout assay that uses HepG2, a human liver cell line, with measurements taken at 24 hours after chemical dosing in a 24-well plate.ATG_MRE_CIS is one of 52 assay component(s) measured or calculated from the ATG_CIS assay. It is designed to make measurements of mRNA induction, a form of inducible reporter, as detected with fluorescence intensity signals by Reverse transcription polymerase chain reaction (RT-PCR) and Capillary electrophoresis technology.Data from the assay component ATG_MRE_CIS was analyzed into 1 assay endpoint. This assay endpoint, ATG_MRE_CIS, was analyzed with bidirectional fitting relative to DMSO as the negative control and baseline of activity. Using a type of inducible reporter, measures of mRNA for gain or loss-of-signal activity can be used to understand the reporter gene at the transcription factor-level as they relate to the gene MTF1. Furthermore, this assay endpoint can be referred to as a primary readout, because this assay has produced multiple assay endpoints where this one serves a reporter gene function. To generalize the intended target to other relatable targets, this assay endpoint is annotated to the dna binding intended target family, where the subfamily is zinc finger.
Human liver HepG2 cells are transiently transfected with multiple reporter transcription units (MRTUs) in 6-well plates using FuGene 6 reagent (Roche; 3 ml FuGene/1 mg DNA). The MRTU constructs are regulated by a cis-regulating element (promoter). […] A major difference between the CIS and TRANS system is that in CIS activities of endogenous TFs are measured, whereas the TRANS assay evaluates changes in activities of exogenous, chimeric NR-Gal4 proteins. […] At the end of 24 hour incubation, total RNA was isolated using TriZol reagent (Invitrogen). The isolated RNA is then reverse-transcribed using oligo(dT) primer and Mo-MLV reverse transcriptase (Invitrogen) with DNAse I (Ambion) treatment for 30 min. The one-tenth of the produced cDNA was amplified by PCR using Taq DNA polymerase (Invitrogen) and two reporter sequence-specific primers. The PCR products were fluorescently labeled by primer extension with 6-arboxyfluorescein (6-FAM) 5'-labeled reporter sequence-specific primer (2 min at 95 C, 20 s at 68 C and 10 min at 72 C) and these products were digested with 5U of HpaI (New England Biolabs) for 2h at 37 C. The fragments were purified using Qiaquick PCR columns (Qiagen), analyzed on an ABI 3130xL genetic analyzer (Applied Biosystems) with peak positions identified by using a set of X-rhodamine (ROX)-labeled MapMarker1000 molecular weight standards (BioVentures). The raw capillary electrophoresis data was processed using Attagraph software (Attagene).

outcome, inactive:
FC(OC(F)(F)C(F)(F)C(F)(F)F)C(F)(F)F (stereo not given), CCOC(C)=O, Cc1[nH]nc2c1N=C(c1ccccc1Cl)c1cc([N+](=O)[O-])ccc1N2, Cc1ccccc1C(OCCN(C)C)c1ccccc1 (stereo not given), CNNCc1ccc(C(=O)NC(C)C)cc1, COCN(COC)c1nc(N(COC)COC)nc(N(COC)COC)n1, CCCCCCCCCCCCCCC, CC[N+](CC)(CC)Cc1ccccc1, CC(C)CCOCCC(C)C, CCO[Si](CCC1CCC2OC2C1)(OCC)OCC (stereo not given), Cc1ccc(S(=O)(=O)O)cc1, CC(C)(O)C(=O)c1ccccc1, CC(C)[C@@H]1CC[C@@H](C)C[C@H]1O, NNC(=O)CCCCC(=O)NN, O=C(c1ccccc1)c1ccccc1, c1ccc(CNc2ncnc3c2ncn3C2CCCCO2)cc1 (stereo not given), OCC(F)(F)C(F)(F)C(F)(F)C(F)(F)C(F)(F)C(F)(F)C(F)(F)C(F)(F)C(F)(F)C(F)(F)C(F)(F)F, CCO[Si](C)(C)OCC, C=CC(C)(CCC=C(C)C)OC(C)=O (stereo not given), FC(F)(F)N1C(F)(F)C(F)(F)OC(F)(F)C1(F)F, CCCCc1ccc2ccccc2c1S(=O)(=O)O, CCCCC=O, Oc1cc2ccccc2cc1O, COc1cccc(O)c1, O=CC(F)(F)C(F)(F)C(F)(F)C(F)F, Cc1ccc2ccc3ccc(C)cc3c2c1, CCCCCCCCCCCCCCCC(=O)OC, Cc1ccc(C(=O)c2ccccc2)cc1, CC1CCC(C(=O)O)CC1 (stereo not given), CCCCCC(C)OC(=O)COc1ccc(Cl)c2cccnc12 (stereo not given), FC(F)=C(F)C(F)(F)C(F)(F)C(F)(F)C(F)F

AC50, active:
Cc1ccccc1C(OCCN(C)C)c1ccccc1 (stereo not given) 151 µM, CCCCc1oc2ccccc2c1C(=O)c1cc(I)c(OCCN(CC)CC)c(I)c1 18.3 µM, OCCN1CN(CCO)CN(CCO)C1 165 µM, CN(C)c1ccc(C(=C2C=CC(=[N+](C)C)C=C2)c2ccccc2)cc1 1.46 µM and 1.3 µM, CCOC(=O)c1nc(C(Cl)(Cl)Cl)n(-c2ccc(Cl)cc2Cl)n1 74.7 µM, Oc1c(Cl)cc(Cl)cc1Sc1cc(Cl)cc(Cl)c1O 11.5 µM, C/C=C/C(=O)C1=C(C)CCCC1(C)C 36.5 µM, CCC(=O)C=Cc1ccc(OC)cc1 65.4 µM, CCCCCCOC(=O)c1ccc(O)cc1 59.6 µM
